Potency, outcome and max activation data for eleven molecules are collected here from PubChem BioAssay (Tox21).

A short description of assay [1]: qHTS assay to identify small molecule agonists of the estrogen receptor alpha (ER-alpha) signaling pathway in the presence of an antagonist - cell viability counter screen (AID 1259386). Also: series mostly up to about 92 µM; nearly all actives have a fitted effect of over 30% in size. The essentials: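 Read-out: CellTiter-Fluor fluorescence after 1hr reagent incubation, measured in the same wells as the luciferase readout. VM7Luc4E2 cells were exposed to 15 compound concentrations with 10.0nM ICI-182,780 for 22hr at 37C.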
A general note: Quantitative high-throughput screening tests each substance at several concentrations.

Assay [2] addresses Progesterone receptor (Homo sapiens) (UniProt P06401). Put plainly: qHTS assay to identify small molecule agonists of the progesterone receptor (PR) signaling pathway (AID 1346784; calls by dose curve; also: nearly all actives have a fitted effect of over 30% in size). In outline:
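Using charcoal-stripped serum (2%) to limit endogenous steroids, PR-UAS-bla HEK 293T cells received compounds for 16 hr at 37C after 6 hr plating; beta-lactamase FRET fluorescence was recorded following 2 hr substrate loading at room temperature.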

Assay [3] in a line: qHTS assay to identify small molecule agonists of the progesterone receptor (PR) signaling pathway - cell viability counter screen (AID 1346799; calls by dose curve; also: nearly all actives have a fitted effect of over 45% in size). In outline: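 Cytotoxicity in PR-bla HEK293T cells: 16 h compound, 37C; CellTiter-Glo added post-FRET read; luminescence after 30 min RT.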
The nature of assay [4]: qHTS assay to identify small molecule antagonists of the TGF-beta/Smad signaling pathway - cell viability counter screen (AID 1346824). Also: nearly all actives have a fitted effect of over 50% in size. The essentials: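 Cytotoxicity counter-screen run in the same wells as the beta-lactamase Smad reporter read: CellTiter-Glo luminescence after 30 min at room temperature. HEK 293T SBE-bla cells had 5 hr compound exposure at 37 C with TGF-beta1 (0.25 ng/mL stock).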

Assay [5] is described as follows: qHTS assay to identify small molecule agonists of the TGF-beta/Smad signaling pathway - cell viability counter screen (AID 1346829). Also: top concentration of the series differs between compounds; nearly all actives have a fitted effect of over 45% in size. The essentials: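 Luminescence from CellTiter-Glo, read after a 30 min room-temperature incubation, gives cell viability of SBE-bla HEK 293T cells treated 5 hr with compounds at 37 C.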
A short description of assay [6]: qHTS assay to identify small molecule agonists of the TGF-beta/Smad signaling pathway (AID 1346859; active = well fitted activation curve with a large enough effect in the signal ratio in the repeat runs, not every such curve was filed as active; the % refers to the signal ratio; also: series mostly up to about 77 µM). The essentials: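 Stable Smad binding element-beta-lactamase HEK 293T cells; 5 hr compound exposure at 37 C under 5% CO2; 2 hr room-temperature substrate step; fluorescence excited at 405 nm, collected at 460 nm and 530 nm.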
The target of assay [7] is Thyrotropin-releasing hormone receptor (Homo sapiens) (UniProt P34981). Put plainly: qHTS assay to identify small molecule antagonists of the thyrotropin-releasing hormone receptor (TRHR) signaling pathway (AID 1346877; active = well fitted inhibition curve with a large enough effect in the repeat runs, not every such curve was filed as active; also: series mostly up to about 51 µM). In outline:
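HEK293/TRHR cells, 18 h, 37 °C; Ca2+ dye 2 h; cpd 5 min RT; TRH 1 nM final; fluorescence read 3 min, 1 s intervals; 15 concs, triplicate.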

Assay [8] is described as follows: Human pregnane X receptor (PXR) small molecule agonists, qHTS cell viability counter screen (AID 1346977). Also: nearly all actives have a fitted effect of over 50% in size. The essentials:
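Readout is CellTiter-Fluor fluorescence from PXR-Luc HepG2 cells. Plated cells rested 5hr, then were treated with compounds for 24hr at 37C and 5% CO2, with reagent present during the last hour.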

A short description of assay [9]: Caspase-3/7 induction in HepG2 cells by small molecules, qHTS assay (AID 1346978). Also: nearly all actives have a fitted effect of over 15% in size. In outline: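 Caspase-3/7 induction was measured by Caspase-Glo 3/7 luminescence (30 min, room temperature) after a 17 hr compound exposure of wild-type HepG2 cells seeded at 2,000 per well and pre-incubated 5 hr.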
Assay [10] is described as follows: Caspase-3/7 induction in CHO-K1 cells by small molecules, qHTS cell viability counter screen (AID 1346979). Also: nearly all actives have a fitted effect of over 35% in size. The essentials:
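To flag cytotoxic compounds, treated CHO-K1 wild-type cells were given CellTiter-Fluor at 16hr and read fluorescently after 1hr at 37C; the caspase-3/7 luminescence was measured in these same wells.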

Assay [11] can be described thus: Caspase-3/7 induction in CHO-K1 cells by small molecules, qHTS assay (AID 1346980). Also: nearly all actives have a fitted effect of over 15% in size. The essentials:
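Luminescent Caspase-Glo 3/7 read (30min, room temperature) quantified apoptosis induction. Cells were wild-type CHO-K1, treated with compound for 17hr at 37 C and 5% CO2.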

A short description of assay [12]: Caspase-3/7 induction in HepG2 cells by small molecules, qHTS cell viability counter screen (AID 1346981). Also: series mostly up to about 92 µM; nearly all actives have a fitted effect of over 30% in size. In outline: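 Fluorescence read-out of live-cell protease activity (CellTiter-Fluor) after 1 hr with reagent. This was measured in the same wells as the caspase-3/7 luminescence, on HepG2 cells exposed to DMSO-dissolved compounds for 16 hr at 37 C.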
Assay [13] addresses Nuclear receptor subfamily 1 group I member 2 (Homo sapiens) (UniProt O75469). Kind of assay: Human pregnane X receptor (PXR) small molecule agonists, qHTS assay (AID 1346982). Also: nearly all actives have a fitted effect of over 35% in size. Also: potency is read from the fitted curve at half-maximal effect. In outline: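 HepG2 PXR-Luc reporter line, 5% charcoal-stripped FBS; 5 hr pre-incubation, compound (DMSO) 24 hr at 37 C/5% CO2; ONE-Glo 30 min RT; luminescence read-out.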
In assay [14] the target is Acetylcholinesterase (Homo sapiens) (UniProt P22303). Kind of assay: Acetylcholinesterase (AChE) small molecule antagonists: colormetric cell-based qHTS assay (AID 1347395; calls by dose curve; also: nearly all actives have a fitted effect of over 30% in size). In outline:
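Neuroblastoma line SH-SY5Y supplied the enzyme; cells were preincubated with compound for 30 min at 37 C and 5% CO2. Acetylthiocholine with DTNB was then added for 90 min at 37 C, and thiocholine was measured by colour.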

Assay [15] concerns the target Progesterone receptor (Homo sapiens) (UniProt P06401). Kind of assay: qHTS assay to identify small molecule antagonists of the progesterone receptor (PR) signaling pathway (AID 1346795; active = well fitted inhibition curve with a large enough effect in the signal ratio in the repeat runs, not every such curve was filed as active; the % refers to the signal ratio; also: potency is read from the fitted curve at half-maximal effect). In outline:
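Inhibition of R5020-induced (1 nM final) beta-lactamase reporter signal in PR-UAS-bla HEK293T cells was scored by FRET fluorescence after overnight (16 hr) compound treatment.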

Assay [16] in a line: qHTS assay to identify small molecule antagonists of the progesterone receptor (PR) signaling pathway - cell viability counter screen (AID 1346798). Also: series mostly up to about 92 µM; nearly all actives have a fitted effect of over 50% in size. The essentials:
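ATP content as viability readout: CellTiter-Glo luminescence, 30 min room temperature, in PR-UAS-bla HEK293T cells after 16 hr compound/R5020 treatment at 37C and 5% CO2.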

Assay [17] has as its target Thyrotropin-releasing hormone receptor (Homo sapiens) (UniProt P34981). Put plainly: qHTS assay to identify small molecule agonists of the thyrotropin-releasing hormone receptor (TRHR) signaling pathway (AID 1346891; calls by dose curve;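 also: HEK293 cells expressing TRHR with calcium dye readout; series mostly up to about 58 µM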). The essentials:
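In 1536-format, 1500 TRHR-Hek293 cells per well grew 18 h, took up calcium dye for 2 h at 37 °C, received compound, and were read kinetically; 15-point titrations, triplicates.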

Assay [18] has as its target Nuclear receptor subfamily 1 group I member 2 (Rattus norvegicus) (UniProt Q9R1A7). Kind of assay: Rat pregnane X receptor (rPXR) activation by small molecules, qHTS assay (AID 1346983). Also: nearly all actives have a fitted effect of over 20% in size. To be noted: rPXR luciferase reporter cells, One-Glo luminescence, 24 h; max activation: stronger effect = higher value. In outline:
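Luminescent readout (One-Glo luciferase, 30 min room temperature) followed 24 hr compound treatment at 37 C of rPXR cells plated 2,000 per well and preincubated 5hr; qHTS format with compounds delivered in DMSO.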

The target of assay [19] is Nuclear receptor subfamily 1 group I member 2 (Homo sapiens) (UniProt O75469). Kind of assay: CYP3A4 induction through human pregnane X receptor (PXR) by small molecules, qHTS assay (AID 1346984). Also: nearly all actives have a fitted effect of over 40% in size. The essentials:
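HepG2-derived DPX-2 line carrying PXR plus a CYP3A4-promoter luciferase reporter; cells plated 5 hr, compound-exposed 24 hr at 37C. CYP3A4 activity probed with 3uM (final) Luciferin-IPA for 3hr, then luciferase read after One-Glo.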

The target is the same in assay [20]. Put plainly: Human pregnane X receptor (PXR) activation by small molecules, qHTS assay (AID 1346985). Also: nearly all actives have a fitted effect of over 40% in size. The essentials:
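DPX-2 cells (HepG2 co-transfected with a PXR response element and a CYP3A4-promoter luciferase construct) were seeded at 2,000 per well, rested 5 hr at 37C, then exposed to DMSO-dissolved compounds for 24 hr. Activation was read as luciferase luminescence.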

Values without a mark were called inactive. Results filed as inconclusive are left out. Active and inactive are the calls of the source. Unless noted, calls follow the shape of the dose curve; as a rule, active = well fitted curve in the direction sought with a large enough effect in the repeat runs; inconclusive = weak or mixed curves; inactive = no such curve, though single readings can be large; an effect the other way counts as inactive or inconclusive.
% is scaled to controls: 0 for no effect and ±100 for the full control effect.

Chain of Thyrotropin-releasing hormone receptor (Homo sapiens) (P34981 whole entry, looked up): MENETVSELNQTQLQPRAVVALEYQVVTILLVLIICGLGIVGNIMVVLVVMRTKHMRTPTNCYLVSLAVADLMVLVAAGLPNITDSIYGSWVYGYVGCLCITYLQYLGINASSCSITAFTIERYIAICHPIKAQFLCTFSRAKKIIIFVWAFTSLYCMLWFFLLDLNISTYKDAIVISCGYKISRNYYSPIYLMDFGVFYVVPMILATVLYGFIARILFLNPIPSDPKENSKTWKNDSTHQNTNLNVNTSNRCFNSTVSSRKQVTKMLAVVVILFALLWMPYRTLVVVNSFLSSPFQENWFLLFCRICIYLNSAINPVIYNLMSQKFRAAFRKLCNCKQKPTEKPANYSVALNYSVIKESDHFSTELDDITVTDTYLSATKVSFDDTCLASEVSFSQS
Chain of Acetylcholinesterase (Homo sapiens) (P22303 whole entry, looked up): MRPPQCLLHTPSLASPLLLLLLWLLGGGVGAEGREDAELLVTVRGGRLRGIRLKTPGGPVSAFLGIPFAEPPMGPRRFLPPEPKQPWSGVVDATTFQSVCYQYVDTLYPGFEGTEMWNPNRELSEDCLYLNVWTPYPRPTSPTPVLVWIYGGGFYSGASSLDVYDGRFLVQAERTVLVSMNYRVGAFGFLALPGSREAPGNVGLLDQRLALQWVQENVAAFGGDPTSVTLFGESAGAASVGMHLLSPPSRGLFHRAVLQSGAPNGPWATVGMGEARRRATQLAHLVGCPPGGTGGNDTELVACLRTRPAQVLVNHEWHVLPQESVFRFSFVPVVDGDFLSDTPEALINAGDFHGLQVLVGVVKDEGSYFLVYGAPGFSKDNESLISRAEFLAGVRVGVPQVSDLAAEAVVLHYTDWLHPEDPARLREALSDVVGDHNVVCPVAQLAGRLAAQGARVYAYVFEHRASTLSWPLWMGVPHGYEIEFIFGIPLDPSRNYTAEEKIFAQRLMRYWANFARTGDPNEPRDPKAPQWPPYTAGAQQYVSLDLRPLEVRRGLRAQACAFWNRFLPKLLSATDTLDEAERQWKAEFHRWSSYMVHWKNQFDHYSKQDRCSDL
Chain of Progesterone receptor (Homo sapiens) (P06401 whole entry, looked up): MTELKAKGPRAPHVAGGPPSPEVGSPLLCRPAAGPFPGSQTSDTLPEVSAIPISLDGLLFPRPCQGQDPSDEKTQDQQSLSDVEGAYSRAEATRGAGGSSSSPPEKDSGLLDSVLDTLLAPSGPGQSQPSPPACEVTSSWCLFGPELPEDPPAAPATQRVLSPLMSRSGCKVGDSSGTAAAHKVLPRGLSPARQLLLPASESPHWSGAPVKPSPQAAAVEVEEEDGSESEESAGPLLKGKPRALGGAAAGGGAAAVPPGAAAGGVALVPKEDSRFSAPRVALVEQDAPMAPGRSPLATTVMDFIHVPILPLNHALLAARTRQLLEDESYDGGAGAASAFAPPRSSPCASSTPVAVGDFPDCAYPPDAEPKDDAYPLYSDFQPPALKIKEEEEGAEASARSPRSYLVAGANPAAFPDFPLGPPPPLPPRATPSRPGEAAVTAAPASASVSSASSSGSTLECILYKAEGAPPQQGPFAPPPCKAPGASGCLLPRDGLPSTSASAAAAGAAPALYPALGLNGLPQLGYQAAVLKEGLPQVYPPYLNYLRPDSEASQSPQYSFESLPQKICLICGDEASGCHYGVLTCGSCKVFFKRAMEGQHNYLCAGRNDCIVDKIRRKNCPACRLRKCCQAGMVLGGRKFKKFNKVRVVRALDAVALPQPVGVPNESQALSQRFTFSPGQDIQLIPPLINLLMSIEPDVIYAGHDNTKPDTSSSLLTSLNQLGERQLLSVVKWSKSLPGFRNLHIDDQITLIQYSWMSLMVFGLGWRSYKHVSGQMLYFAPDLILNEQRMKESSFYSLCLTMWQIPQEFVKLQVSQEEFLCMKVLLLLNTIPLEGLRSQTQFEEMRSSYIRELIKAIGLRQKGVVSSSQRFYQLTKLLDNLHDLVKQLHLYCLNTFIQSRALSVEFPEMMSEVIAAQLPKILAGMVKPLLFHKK
Chain of Nuclear receptor subfamily 1 group I member 2 (Homo sapiens) (O75469 whole entry, looked up): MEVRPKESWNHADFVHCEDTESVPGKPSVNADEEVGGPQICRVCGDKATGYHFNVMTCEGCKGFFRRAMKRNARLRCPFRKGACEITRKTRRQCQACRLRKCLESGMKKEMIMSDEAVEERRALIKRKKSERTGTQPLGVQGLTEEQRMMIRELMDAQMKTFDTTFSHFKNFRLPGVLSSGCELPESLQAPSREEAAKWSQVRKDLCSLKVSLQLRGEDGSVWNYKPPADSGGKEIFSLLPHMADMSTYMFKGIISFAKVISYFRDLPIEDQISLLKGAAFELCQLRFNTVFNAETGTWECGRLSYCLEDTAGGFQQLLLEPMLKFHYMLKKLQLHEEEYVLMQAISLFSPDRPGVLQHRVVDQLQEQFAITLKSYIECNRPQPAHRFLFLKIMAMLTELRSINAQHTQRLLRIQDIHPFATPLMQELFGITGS
Chain of Nuclear receptor subfamily 1 group I member 2 (Rattus norvegicus) (Q9R1A7 whole entry, looked up): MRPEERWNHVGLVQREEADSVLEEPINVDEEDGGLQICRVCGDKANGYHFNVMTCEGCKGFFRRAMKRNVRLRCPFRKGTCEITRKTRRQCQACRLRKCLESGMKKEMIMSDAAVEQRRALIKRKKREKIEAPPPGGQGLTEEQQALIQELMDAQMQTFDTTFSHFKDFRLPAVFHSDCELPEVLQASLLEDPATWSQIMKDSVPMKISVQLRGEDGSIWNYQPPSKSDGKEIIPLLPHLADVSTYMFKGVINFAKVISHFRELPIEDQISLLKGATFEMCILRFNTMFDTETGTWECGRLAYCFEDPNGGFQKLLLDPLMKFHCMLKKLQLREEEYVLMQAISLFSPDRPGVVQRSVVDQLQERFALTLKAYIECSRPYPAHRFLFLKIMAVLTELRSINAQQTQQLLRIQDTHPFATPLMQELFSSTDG

As for `Nc1n[nH]c(N)n1`, the Potency entry in assay [1], in [2], in [3], in assay [4], in assay [8] and in assay [9] was “inactive” each time. Besides, the Potency entry in [10], in [11], in assay [12], in [13] and in assay [14] was “inactive” in each case. The outcome in assay [5], in assay [6] and in assay [7] was inactive.

As for `c1coc(-c2nc3ccccc3[nH]2)c1`, the Potency entry in assay [1], in assay [15], in assay [16], in assay [3], in assay [4] and in assay [8] was “inactive” in each case. For the same molecule, the Potency entry in assay [9], in assay [10], in assay [11], in [12] and in [14] was “inactive” throughout. Moreover, the result in assay [5], in assay [6], in [7] and in assay [17] was inactive. The Potency in assay [13] is 3.44 µM (active).

Take `CC(=O)Nc1cc([As](=O)(O)O)ccc1O`: the Potency result in assay [1], in assay [15], in assay [16], in assay [3], in [4] and in assay [8] was “inactive” each time. For the same molecule, the Potency result in assay [9], in [10], in assay [11], in assay [12], in [19] and in assay [20] was “inactive” in each case. Besides, the Potency result in assay [14] is “inactive”. The call in assay [5], in assay [6], in [7] and in assay [17] was inactive. Moreover, the max activation in assay [18] was -4.41%.

Turning to `CC1(C)C(=O)NC(=O)NC1=O`, the Potency result in [1], in [2], in assay [4], in assay [8], in [9] and in [10] was “inactive” in each case. Further, the Potency result in assay [11], in assay [13] and in [14] was “inactive” each time. Also, the outcome in assay [6], in [7] and in assay [17] was inactive.

Take `COC(=O)C(C)Oc1ccc(Oc2ccc(Cl)cc2Cl)cc1` (stereo unspecified): the Potency entry in [1], in assay [2], in assay [16], in assay [4], in assay [8] and in assay [9] was “inactive” each time. The Potency result in [10], in assay [11] and in assay [14] was “inactive” each time. The call in assay [5] and in assay [6] was inactive.

Regarding `O=[N+]([O-])c1cccc2c([N+](=O)[O-])cccc12`, the Potency entry in assay [1], in [15], in assay [4], in assay [8], in [9] and in [10] was “inactive” in each case. For the same molecule, the Potency entry in assay [11], in [12], in [13] and in assay [14] was “inactive” each time. The outcome in assay [5], in assay [6], in assay [7] and in assay [17] was inactive.

`CC1COC2(c3ccccc3Cl)c3cc(Cl)ccc3NC(=O)CN12` (stereo unspecified): the Potency result in [1], in assay [2], in assay [3], in assay [4], in assay [8] and in assay [9] was “inactive” throughout. Moreover, the Potency result in assay [11], in [12] and in [14] was “inactive” throughout. The outcome in assay [5] and in [6] was inactive. Also, the Potency in assay [13] is 23.7 µM (active).

As to `CC(COc1ccc(Oc2ccccc2)cc1)Oc1ccccn1` (stereo unspecified), the Potency result in assay [1], in assay [2], in assay [4], in assay [8], in assay [9] and in assay [10] was “inactive” in each case. Moreover, the Potency entry in assay [11], in assay [12] and in [14] was “inactive” throughout. The call in [5], in assay [6], in assay [7] and in assay [17] was inactive.

As to `O=C1CN2CCOC2(c2ccccc2Cl)c2cc(Cl)ccc2N1` (stereo unspecified), the Potency entry in assay [1], in [2], in assay [16], in [3], in [4] and in assay [8] was “inactive” each time. Also, the Potency entry in assay [9], in assay [10], in assay [12] and in [14] was “inactive” each time. In addition, the molecule was classed as inactive in [6].

For the molecule `COC(=O)c1ccccc1S(=O)(=O)NC(=O)Nc1nc(C)cc(C)n1`, the Potency entry in assay [1], in [15], in assay [16], in assay [3], in assay [8] and in assay [9] was “inactive” in each case. Also, the Potency result in [10], in assay [11], in assay [12] and in assay [13] was “inactive” each time. Moreover, the outcome in [5], in assay [6], in [7] and in assay [17] was inactive.

Turning to `O=[N+]([O-])c1ccc2c3c(cccc13)CC2`, the Potency result in assay [1], in assay [16], in assay [3], in assay [4], in [8] and in [9] was “inactive” in each case. The Potency entry in [10], in assay [11], in assay [12] and in assay [14] was “inactive” each time. Moreover, the Potency in assay [15] was 24.3 µM (active); in assay [13], 54.5 µM (active). For the same molecule, the molecule was called inactive in assay [5], in [6], in assay [7] and in assay [17].
